Assay results: PubChem BioAssay AID720597 (Broad Institute, 2013)
Entries with a potency or affinity are not part of this list. The source made the active and inactive calls.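 Rule for the calls: active = fitted half-maximal dose no more than twice the top valid tested dose, for compounds that lower signal; inconclusive = fit invalid, or curve flat with activity between -70 and -30; inactive = potency past limit, curve flat within ±30, or signal increasing.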

biological target: NAD-dependent protein deacylase sirtuin-5, mitochondrial (Homo sapiens) (UniProt Q9NXA8); test: SIRT5 deacylase inhibitors, dose response, biochemical, fluorescence imaging, cherry-pick, set 6 (AID 720597); conditions: Purified SirT5, succinyl-peptide-AMC/trypsin fluorescence; series mostly up to 15 µM;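 note: lower AMC signal can also come from blocking the trypsin step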
Sequence (Q9NXA8 whole entry, looked up): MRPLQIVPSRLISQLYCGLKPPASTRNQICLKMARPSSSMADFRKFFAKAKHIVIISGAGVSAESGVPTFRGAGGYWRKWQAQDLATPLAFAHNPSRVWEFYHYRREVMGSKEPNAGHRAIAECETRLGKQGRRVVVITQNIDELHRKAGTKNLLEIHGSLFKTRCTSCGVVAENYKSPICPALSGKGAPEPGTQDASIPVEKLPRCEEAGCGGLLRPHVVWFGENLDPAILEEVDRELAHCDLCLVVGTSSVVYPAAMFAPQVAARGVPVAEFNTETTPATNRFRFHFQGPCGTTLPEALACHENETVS

outcome, inactive:
C[C@H]1CN([C@@H](C)CO)C(=O)c2c(c3ccccc3n2C)-c2ccccc2CO[C@@H]1CN(C)Cc1cccc2c1OCCCO2
CO[C@H]1CC[C@@H]2CCOc3c(C#N)cccc3C(=O)N(C)C[C@H](C)C(=O)N(C)C[C@@H]1O2
C[C@@H]1CN([C@@H](C)CO)C(=O)c2cc(NS(=O)(=O)c3ccccc3)ccc2O[C@@H]1CN(C)Cc1ccc(Oc2ccccc2)cc1
CCCC#Cc1ccc([C@@H]2[C@@H](CO)N3CCCCN(S(=O)(=O)Cc4ccccc4)C[C@@H]23)cc1
C[C@@H]1CN([C@@H](C)CO)C(=O)Cc2cc(NS(=O)(=O)c3ccc(F)cc3)ccc2O[C@H]1CN(C)Cc1ccc(C(F)(F)F)cc1
C[C@H]1CN([C@@H](C)CO)C(=O)c2cc(C#CC3CCCCC3)cnc2O[C@@H]1CN(C)S(=O)(=O)c1cccc(F)c1
C[C@@H]1CCCCO[C@@H](CN(C)Cc2ccc(C(F)(F)F)cc2)[C@H](C)CN([C@H](C)CO)C(=O)c2cc(NS(=O)(=O)c3ccccc3)ccc2O1
CCC(=O)NC[C@H]1[C@@H](c2ccccc2)[C@H](CO)N1C(=O)C1CCC1
C[C@H](CO)N1C[C@H](C)[C@H](CN(C)C(=O)Nc2ccc(F)cc2)Oc2cc(/C=C/c3ccccc3)ccc2S1(=O)=O
Cc1noc(C)c1NC(=O)Nc1cccc2c1O[C@@H](CN(C)Cc1ccc(Oc3ccccc3)cc1)[C@H](C)CN([C@@H](C)CO)C2=O
C[C@@H]1CCCCO[C@@H](CN(C)C(=O)Nc2ccc(C(F)(F)F)cc2)[C@H](C)CN([C@@H](C)CO)C(=O)c2cc(NS(=O)(=O)c3ccc(Cl)cc3)ccc2O1
COc1ccc(S(=O)(=O)N(C)C[C@@H]2Oc3c(NS(C)(=O)=O)cccc3C(=O)N([C@@H](C)CO)C[C@H]2C)cc1
C[C@@H]1CN([C@H](C)CO)C(=O)c2cc(NC(=O)NC3CCCCC3)ccc2O[C@@H](C)CCCCO[C@@H]1CN(C)Cc1ccc(Cl)c(Cl)c1
CCCC#Cc1ccc2c(c1)[C@@H]1[C@@H](CCN1S(=O)(=O)c1ccccc1C)[C@@H](CO)N2
COc1cccc(NC(=O)N(C)C[C@@H]2OCc3cn(nn3)CCCC(=O)N([C@H](C)CO)C[C@H]2C)c1
COc1ccc(NC(=O)N(C)C[C@H]2Oc3c(NS(C)(=O)=O)cccc3C(=O)N([C@@H](C)CO)C[C@H]2C)cc1
Cc1ccccc1-c1ccc2c(c1)O[C@@H](CN(C)C(=O)Nc1ccc(F)cc1)[C@@H](C)CN([C@@H](C)CO)S2(=O)=O
O=C(CN1CCOCC1)N1CCCCN2[C@H](C1)[C@H](c1ccc(-c3ccccc3F)cc1)[C@@H]2CO
COc1ccccc1C(=O)Nc1ccc2c(c1)C(=O)N(C)[C@H]1CC[C@H](CC(=O)Nc3cccc(C(C)C)c3)O[C@@H]1CO2
COc1ccc(S(=O)(=O)Nc2ccc3c(c2)C(=O)N([C@@H](C)CO)C[C@H](C)[C@H](CN(C)S(=O)(=O)c2ccc(Cl)cc2)OCCCC[C@@H](C)O3)cc1
C[C@@H]1CN([C@@H](C)CO)S(=O)(=O)c2ccc(/C=C/c3ccccc3)cc2O[C@@H]1CN(C)C(=O)C1CC1
C[C@@H](O)C#Cc1ccc2c(c1)O[C@H](CN(C)Cc1ccc(-c3ccccc3)cc1)[C@@H](C)CN([C@@H](C)CO)S2(=O)=O
Cc1ccc(S(=O)(=O)N(C)C[C@@H]2OCCCC[C@@H](C)Oc3ccc(NS(=O)(=O)c4ccc(F)cc4)cc3C(=O)N([C@H](C)CO)C[C@H]2C)cc1
Cc1ccc(S(=O)(=O)Nc2ccc3c(c2)C(=O)N([C@@H](C)CO)C[C@@H](C)[C@H](CN(C)Cc2ccc(C(F)(F)F)cc2)OCCCC[C@@H](C)O3)cc1
O=S(=O)(c1ccc(F)cc1)N1CCCCN2[C@H](CO)[C@H](c3ccc(C#CC4CCCC4)cc3)[C@@H]2C1
O=C(O)[C@@H]1[C@@H](CO)[C@@H]2Cn3c(ccc(-c4ccccc4F)c3=O)[C@@H]2N1Cc1ccccc1
C[C@H](NC(=O)C[C@@H]1CC[C@H]2[C@@H](COC[C@@H](O)CN2C(=O)Nc2cccc(F)c2)O1)c1ccccc1
C[C@@H]1CN([C@H](C)CO)C(=O)c2cc(NS(=O)(=O)c3ccc(Cl)cc3)ccc2O[C@@H]1CN(C)Cc1ccc(-c2ccccc2)cc1
COCC(=O)Nc1ccc2c(c1)[C@@H]1C[C@@H](CC(=O)NCc3ccccc3OC)O[C@@H](CO)[C@@H]1O2
